Compound activity (PubChem BioAssay)
Sampled rows, rich in hits. Any-hit rate of the full collection: about 4.2%.
TRPV1 PAM: human TRPV1 potentiation. AID 540277. Q8NER1. potentiation, % at 8.33 µM. TRPV1-expressing cells, Fluo-8 calcium influx, capsaicin EC20 potentiation. 320,000 compounds, 0.02% hits; in the data active = potentiation above about 80%; inconclusive = between about 30% and that limit; also: 0% is about no effect
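Cells expressing TRPV1 were dye-loaded with Fluo-8 and read kinetically: 10 s baseline, 3 min after compound (agonist portion), then 2 min after EC20 capsaicin (allosteric enhancer portion). Calcium-bound dye fluorescence at 480/520 nm.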
D1 antag: blocks dopamine activation of the human D1 receptor; P21728; HEK293 TREx D1 cells, calcium flux, dopamine EC80; hits give low values; activity change, negative = inhibition, % at 10 µM; 360,000 compounds, 3.2% hits; AID 504652; in the data active = activity change below about -30%; also: % is scaled to controls: 0 for no effect and ±100 for the full control effect
Target sequence (P21728 whole entry, looked up): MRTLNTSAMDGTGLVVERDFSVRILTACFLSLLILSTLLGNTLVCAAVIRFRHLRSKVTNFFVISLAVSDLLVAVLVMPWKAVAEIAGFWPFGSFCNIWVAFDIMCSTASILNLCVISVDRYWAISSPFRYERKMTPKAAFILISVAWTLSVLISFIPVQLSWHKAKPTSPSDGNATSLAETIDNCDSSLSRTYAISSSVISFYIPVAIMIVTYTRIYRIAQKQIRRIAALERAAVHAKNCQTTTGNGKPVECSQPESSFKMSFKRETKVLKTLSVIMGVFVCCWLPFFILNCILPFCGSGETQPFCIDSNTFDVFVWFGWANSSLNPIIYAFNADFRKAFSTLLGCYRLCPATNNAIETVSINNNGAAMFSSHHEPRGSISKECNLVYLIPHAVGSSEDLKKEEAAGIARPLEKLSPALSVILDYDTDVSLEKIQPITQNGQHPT
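Allosteric or orthosteric antagonism assessed as attenuation of the calcium response to EC80 dopamine, added 180 s after compound, in induced HEK293 Trex D1 cells loaded with no-wash calcium dye.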
D1 PAM: potentiators of human D1 dopamine receptor; potentiation, % at 10 µM; 360,000 compounds, 0.036% hits; AID 504651; HEK293 TREx D1 cells, calcium flux, dopamine EC20 potentiation; P21728; in the data active = potentiation above about 30%; also: 0% is about no effect
D1 agonist: human D1 receptor agonism | 360,000 compounds, 1% hits | P21728 | HEK293 T-REx D1 cells, calcium flux, agonist mode | activation, % at 2 µM | AID 504660; in the data active = activation above about 30%; also: 0% is about no effect
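Inducible HEK293 T-REx D1 cells, force-coupled to calcium signalling, were plated at 4000 cells/well with tetracycline and held overnight at 30 C. After no-wash calcium dye loading, compound-evoked calcium rise over 180 s flagged agonists.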
TRPV1 ag: agonists of human vanilloid receptor 1 (TRPV1); Q8NER1; TRPV1-expressing cells, Fluo-8 calcium influx, agonist mode; activation, % at 8.33 µM; 320,000 compounds, 0.19% hits; AID 540275; in the data active = activation above about 80%; inconclusive = between about 30% and that limit; also: 0% is about no effect
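Cells expressing TRPV1 were dye-loaded with Fluo-8 and read kinetically: 10 s baseline, 3 min after compound (agonist portion), then 2 min after EC20 capsaicin (allosteric enhancer portion). Calcium-bound dye fluorescence at 480/520 nm.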
Starred values were filed as active, the others as inactive; ? = inconclusive; . = no result given.

SMILES | TRPV1 PAM | D1 antag | D1 PAM | D1 agonist | TRPV1 ag
COC(=O)c1ccc(C23CC4(C2)[C@H](CN(C)[C@@H]4c2ccccc2)C3c2ccc(C(F)(F)F)cc2)cc1 (stereo partly specified) | ? | -52* | 1 | 1 | -1
CCC(=O)Oc1cc(C(C)(C)C)cc2cc(-c3nc(-c4ccc(OC)cc4OC)no3)c(=O)oc12 | . | -1 | -5 | -1 | .
CC(=O)Nc1ccc(S(=O)(=O)N2CCN(C(=O)Cc3ccccc3)CC2)cc1 | 3 | -13 | -5 | 1 | -2
CC(C)(C)C(=O)/C=c1\[nH]c(=O)/c(=C\c2ccc(C#N)cc2)s1 | ? | -47* | -11 | 4 | 1
CC1CCN(CC(O)COc2ccc(F)cc2)CC1 (stereo unspecified) | 5 | -49* | . | 2 | 3
O=C(O)c1ccccc1-c1nc2ccccc2c(=O)[nH]1 | -1 | -40* | 5 | -1 | 3
C/C(=N\Nc1ncc(Cl)cc1Cl)c1ccccn1 | 4 | -40* | -2 | 3 | 3
Cc1ccccc1C(=O)NNC(=O)C1CCN(C(=O)Nc2ccccc2)CC1 | 4 | -45* | -7 | 0 | 0
O=C(CSCc1nc2cccnc2n1C1CCCCC1)NCc1cccc(Br)c1 | . | 17 | -2 | 2 | .
O=C(CSc1nncn2c1cc1occc12)Nc1ccccc1C(F)(F)F | . | 0 | -4 | 9 | .
CC(=O)c1sc2c(c1C)c(=O)n(-c1ccc(Cl)cc1)c(=O)n2Cc1ccc(Cl)cc1 | . | -9 | 0 | 6 | .
Cc1sc(NC(=O)CSc2nnc(C(C)C)n2C)c(C#N)c1C | 3 | -11 | -6 | 3 | -4
CCOC(=O)c1cc2c(=O)n3ccccc3nc2n(CC(C)C)c1=NC(=O)C(C)(C)Oc1ccc(Cl)cc1 | . | 6 | 0 | -1 | .
CCOc1ccc(/C=C/C2=Cc3c(sc(NC(=O)CSc4n[nH]c(N)n4)c3C#N)C(C)(C)C2)cc1 | 15 | 97 | 31* | 60* | 0
CCCCn1c(N)c(NCC(C)C)c(=O)[nH]c1=O | 3 | -46* | 1 | 2 | -1
O=C(NCc1ccco1)C1CCN(C(=O)c2cc3sccc3n2Cc2ccc(F)cc2)CC1 | 3 | -32* | -4 | 12 | -3
Cc1cc(C)c2c(N)c(-c3nnc(SCc4ccc(Cl)cc4)n3C)sc2n1 | 6 | -39* | 3 | 0 | -4
O=C(O)c1cccc(OCCN2CCCC2=O)c1 | -8 | -32* | -3 | 6 | 2
COc1ccc(/C=C2\SC(=O)N(CCNC(=O)C3CCN(S(=O)(=O)c4cccs4)CC3)C2=O)cc1 | 12 | -35* | -6 | 6 | -3
O=C(NCc1cccs1)c1cc(S(=O)(=O)N2CCOCC2)ccc1N1CCCC1 | 12 | -5 | -2 | 1 | 2
O=C(CCCc1ccccc1)Nc1ccnn1C1CCN(Cc2ccc(Cl)cc2)CC1 | 28 | -30 | -2 | 27 | 9
CCC(=O)Nc1ccccc1-c1nc2ccccc2n(C(C)C(=O)Nc2ccc(OC)cc2)c1=O (stereo unspecified) | . | -31* | -4 | 6 | .
CCC(=O)C1=C(c2ccc(F)cc2)N(C(=O)CC)n2c(nnc2C2CCCCC2)S1 | . | . | 5 | 1 | .
Cc1ccc(-n2c(C)c(C)c3c(NCCN(C)C)ncnc32)cc1 | -3 | -38* | -10 | 0 | 2
Cc1ccc(C)c(N2CCN(CCCNC(=O)c3cnn(-c4cccc(Cl)c4)c3C3CCN(C(=O)OC(C)(C)C)CC3)CC2)c1 | . | 10 | 3 | 6 | .
SMILES | TRPV1 PAM | D1 antag | D1 PAM | D1 agonist | TRPV1 ag
COc1ccc(NC(=O)CCCn2nc(C)c3c(C)n(-c4ccccc4)nc3c2=O)cc1OC | 9 | -53* | -2 | 0 | 0
O=C(NC(NC(=S)Nc1cc(Cl)ccc1Cl)C(Cl)(Cl)Cl)c1ccco1 (stereo unspecified) | 0 | -40* | -7 | 27 | 0
Cc1ccc(-c2nnc(SCc3ccccc3C#N)o2)cc1 | . | 0 | -3 | 4 | .
CCC(=O)OCc1c(C(F)(F)F)nn(C)c1Sc1ccc(Cl)cc1 | 10 | -33* | -2 | 19 | -1
Cc1c(C(=O)OCC(=O)N2C(C)CCCC2C)oc2ccccc12 (stereo unspecified) | -15 | 8 | -5 | 2 | 19
Cc1cc2c(s1)c1cnn(Cc3cc(F)c(F)c(F)c3)c(=O)c1n2C | . | -9 | 4 | 1 | .
CCC(=O)N1CCCc2cc(S(=O)(=O)N3CCC(C(=O)NCc4ccc(F)cc4)CC3)ccc21 | . | 1 | -2 | 0 | .
COc1ccccc1CCNC(=O)Nc1cccc([N+](=O)[O-])c1 | -3 | . | -8 | 4 | ?
O=C(Nc1cccc(F)c1)c1c(F)c(F)c(F)c(F)c1F | -13 | -36* | -5 | 18 | 1
C=CCNC(=O)c1ccc(CN2CCC(Cc3ccccc3)CC2)cc1 | -11 | -58* | -12 | 6 | 5
COc1ccc(C2=NNC(c3cccs3)=Nc3ccc(OC)cc32)cc1 | -10 | -39* | 1 | -1 | 11
Cc1cc(/C=C(\C#N)C(N)=O)c(C)n1-c1ccc(N2CCOCC2)c([N+](=O)[O-])c1 | -15 | -32* | -10 | 12 | 8
CC(=O)c1sc(-c2ccc(F)cc2)cc1NS(=O)(=O)c1ccccc1 | 29 | -41* | -4 | 3 | 4
CCOc1ccc(C(=O)NCCc2sc(-c3cccc(F)c3)nc2C)cc1OCC | . | -8 | 2 | 1 | .
Cc1noc(C)c1COc1ccccc1C(=O)NCCc1ccc(S(N)(=O)=O)cc1 | -2 | -34* | -11 | 2 | -2
COc1cccc(/C=N/NC(=O)CSc2cccc3cccnc23)c1 | 23 | 3 | -10 | 4 | -2
O=C(Nc1ccc(OC(F)F)c(Cl)c1)Nc1ccc2c(c1)OCO2 | 1 | -36* | -9 | 17 | 2
CCOc1ccc(-c2c(C(=O)N/N=C/c3ccsc3)nnn2-c2nonc2N)cc1 | 2 | 33 | 2 | 38* | ?
O=C(C1COc2ccccc2O1)N1CCN(c2nc3c(F)cccc3s2)CC1 (stereo unspecified) | . | . | -1 | 0 | .
COCCn1c(-c2ccc(Br)cc2)nc2oc3cc(OC)ccc3c(=O)c2c1=O | -8 | -45* | 0 | 0 | 6
Cc1cc(C)cc(NC(=O)c2cccc3c2C(=O)N(C2CCCCC2)C3)c1 | 11 | -1 | -4 | 0 | -3
CCc1nnc(SC(CC)C(=O)Nc2cc(C)ccc2C)c2cc3occc3n12 (stereo unspecified) | . | -1 | 9 | 4 | .
CCOc1ccc(C(=O)N/N=C(\c2ccccc2)c2ccccn2)cc1 | 25 | -33* | -5 | 2 | ?
COc1cc(OC)c(CN2CCC(Cc3ccccc3)CC2)cc1Br | -21 | -43* | -9 | 9 | -4
O=C(c1nc[nH]c1C(=O)N1CCc2ccccc2C1)N1CCc2ccccc2C1 | 12 | -66* | -2 | 0 | -1
O=C(CN1CCN(Cc2ccccc2Cl)C1=O)NCc1ccccc1Cl | . | -6 | -1 | 0 | .
O=C(NC1CCCc2ccccc21)c1cc(F)cc(F)c1 (stereo unspecified) | 23 | -9 | . | 6 | 11
Cc1cccc(S(=O)(=O)c2cn(C)c3cc(N4CCN(c5ccc(F)cc5)CC4)c(F)cc3c2=O)c1 | . | 0 | 1 | -1 | .
CCN(CC)c1ccc(NC(=O)CCCN2C(=O)C(c3ccccc3)Oc3cccnc32)c(C)c1 (stereo unspecified) | . | 1 | -5 | -1 | .
